Data taken from PubChem BioAssay AID1626 (SRMLSC, 2009).
Among all 220,000 compounds or so, about 2,000 (0.91%) were called active. About 2% were inconclusive and are not listed. No stated cut-off is given here; in the data, inconclusive means inhibition above about 80% without an active follow-up result; inactive means below that; test concentration not stated here. Not all results are given here. Entries with a potency or affinity are not part of this list.

Assay: M. tuberculosis H37Rv growth inhibitors, H37Rv strain (AID 1626);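 further: bacteria incubated seven days before Alamar blue readout; 0% = bacteria only wells and 100% = bacteria with antibiotic wells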
Conditions: stronger effect = higher value, concentration not given here

Row | SMILES | inhibition
1 | O=C(Nc1ccc(N2CCN(C(=O)c3ccc(Cl)cc3)CC2)cc1)c1cc2ccccc2o1 | -12.4% (inactive)
2 | O=C(Nc1ccc(N2CCN(C(=O)c3ccco3)CC2)cc1)c1ccccc1 | 7.16% (inactive)
3 | O=C(Nc1ccc(N2CCN(C(=O)c3ccco3)CC2)cc1)c1ccco1 | -0.76% (inactive)
4 | Cc1ccc(-c2nn(-c3ccccc3)cc2/C=C/C(=O)OCC(=O)NC2CC2)o1 | 6.54% (inactive)
5 | Cc1cc(C)n(-c2ccc(C(=O)Nc3cccnc3Cl)cc2)n1 | -2.86% (inactive)
6 | CS(=O)(=O)N1CCc2cc(NC(=O)c3ccc(Cl)cc3Cl)ccc21 | -3.19% (inactive)
7 | COc1ccc(/C=N/NC(=O)C2C3CCCCC32)cc1OC (stereo not drawn) | 1.66% (inactive)
8 | CCOc1ccc(Br)cc1S(=O)(=O)Nc1ccc(C(=O)Nc2ccc(C)cc2)cc1 | 1.51% (inactive)
9 | CN1C(C(=O)NCC2CC2)CC2Cn3c(nc4cc5ccccc5cc43)C21 (stereo not drawn) | -9.29% (inactive)
10 | COc1ccccc1NC(C#N)c1ccccc1OCc1ccccc1 (stereo not drawn) | 5.14% (inactive)
11 | N#CC(Nc1ccccc1)c1ccccc1OCc1ccccc1 (stereo not drawn) | 5.52% (inactive)
12 | CC(=O)n1c2ccccc2c2c1c1ccccc1n2C | 6.42% (inactive)
13 | CC(C)OC(=O)CC1C(=O)NCCN1C(=S)NC(=O)c1ccccc1 (stereo not drawn) | 3.87% (inactive)
14 | Cc1ccc(C)n1-c1ccc(N2CCOCC2)c(Br)c1 | 4.43% (inactive)
15 | COC(=O)c1ccc(C(=O)OC)c(NC(=O)CN2CCN(c3ccccc3OC)CC2)c1 | 72.2% (inactive)
16 | COC(=O)c1ccc(C(=O)OC)c(NC(=O)CN2CCN(c3ccc(OC)cc3)CC2)c1 | 13.8% (inactive)
17 | O=C1OCc2cc(N=Nc3c(O)[nH]c(=O)[nH]c3=O)ccc21 | -9.19% (inactive)
18 | COc1c(/C=N/NS(=O)(=O)c2ccc(C)cc2)c(CCN(C)C(C)=O)cc2c1OCO2 | -0.76% (inactive)
19 | CCn1c(SCC(=O)c2cccs2)nnc1-c1ccco1 | -18.1% (inactive)
20 | Nc1nc(Nc2ccc(Cl)cc2)nc(NCc2ccco2)c1[N+](=O)[O-] | 18.8% (inactive)
21 | Cc1cccc(Nc2nc(N)c([N+](=O)[O-])c(NCc3ccco3)n2)c1 | 22.5% (inactive)
22 | Cc1nn(C)c2c(=O)c(=O)c2n(C)[nH]1 | -3.16% (inactive)
23 | CC(C)CCNC(=O)c1onc(CSc2ccccc2)c1C(=O)NCCC(C)C | 19% (inactive)
24 | CCn1c(COc2ccc(C)cc2)nnc1SCC(=O)NNC(=O)c1ccc(OC)cc1 | 4.68% (inactive)

Row | SMILES | inhibition
25 | S=c1[nH]nc(-c2cccnc2)n1/N=C/c1ccccc1 | -12.5% (inactive)
26 | CCN1CCN(Cc2ccc(NC(=O)c3cc(NC(=O)c4nccnc4N)cc(OC)c3)cc2C(F)(F)F)CC1 | 6.4% (inactive)
27 | CCN1CCN(Cc2ccc(NC(=O)c3cc(NC(=O)c4ccno4)cc(OC)c3)cc2C(F)(F)F)CC1 | 14.6% (inactive)
28 | CCN1CCN(Cc2ccc(NC(=O)c3cc(NC(=O)c4ccc5n[nH]nc5c4)cc(OC)c3)cc2C(F)(F)F)CC1 | -1.88% (inactive)
29 | CCN1CCN(Cc2ccc(NC(=O)c3ccc(C)c(NC(=O)c4ccc5n[nH]nc5c4)c3)cc2C(F)(F)F)CC1 | -11% (inactive)
30 | CCN1CCN(Cc2ccc(NC(=O)c3cc(NC(=O)N4CCNC4=O)cc(OC)c3)cc2C(F)(F)F)CC1 | -1.27% (inactive)
31 | CCN1CCN(Cc2ccc(NC(=O)c3ccc(C)c(NC(=O)c4ccnnc4)c3)cc2C(F)(F)F)CC1 | -3.04% (inactive)
32 | Cc1cc(C)cc(NC(=O)CN2C(=O)NC(C)(c3ccccc3)C2=O)c1 (stereo not drawn) | 1.34% (inactive)
33 | COc1ccc(-c2nn(-c3ccccc3)cc2/C=C2/SC(=S)N(Cc3ccco3)C2=O)c(C)c1 | -0.21% (inactive)
34 | Cc1sc(NC(=O)c2ccccc2F)c(CN2CCCCC2)c1C | 7.51% (inactive)
35 | CCOc1ncccc1C(=O)OCC(=O)c1ccccc1 | -3.62% (inactive)
36 | COc1ccc(CNC(=O)COC(=O)C2=COCCO2)cc1 | 46.3% (inactive)
37 | CCN(CC(=O)Nc1ccc(NC(C)=O)cc1)CC(=O)Nc1ccccc1C(=O)c1ccccc1 | 2.54% (inactive)
38 | CC(=O)c1ccn(S(=O)(=O)c2ccccc2)c1 | 4.75% (inactive)
39 | CC1(C)Cc2c(cnn2-c2ccccc2)-c2c1c1ccccc1n2CC(O)CCl (stereo not drawn) | 2.97% (inactive)
40 | CC1(C)Cc2c(cnn2-c2ccccc2)-c2c1c1ccccc1n2CC(O)CBr (stereo not drawn) | 8.54% (inactive)
41 | O=C(Nc1ccc(Cl)cn1)c1ccc(-c2ccc(Cl)c(Cl)c2)o1 | 9.55% (inactive)
42 | COc1cc2nc(Cl)nc(N3CCCCC3)c2cc1OC | 1.6% (inactive)
43 | COc1cc2nc(-c3ccccc3)nc(N3CCCC3)c2cc1OC | 7.03% (inactive)
44 | O=c1c2ccccc2nc(SCc2ccncc2)n1CC1CCCO1 (stereo not drawn) | 4.12% (inactive)
45 | O=C(Nc1ccc(F)cc1F)Nc1ccc(F)cc1F | -3.43% (inactive)
46 | O=C(Nc1ccccc1)Nc1csc2ccccc12 | 14.7% (inactive)
47 | CSc1ccccc1NC(=O)Nc1ccc(F)c(Cl)c1 | 1.15% (inactive)
48 | O=C(Nc1ccc(F)cc1)Nc1csc2ccccc12 | 57.9% (inactive)
